Data taken from PubChem BioAssay (Tox21).
Records with an inconclusive call do not appear. Entries that show only a call come without a potency. Active and inactive are the calls of the source. Calls follow the shape of the dose curve; as a rule, active = well fitted cell-killing curve with a large enough effect in the repeat runs; inconclusive = weak or mixed curves, or effect the other way; inactive = flat fitted curve, though single readings scatter.

Experiment: cAMP Responsive Elements (CRE) small molecule antagonists, cell-based qHTS assay: qHTS cell viability counter screen (AID 2060913); also: nearly all actives have a fitted effect of over 40% in size
Conditions: CRE-bla HEK293T viability, CellTiter-Glo luminescence, 5 h; series mostly up to 92.4 µM
In short: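 CRE-bla HEK293T cells (2,000/well, 18 h) given compound plus NKH477 0.25 uM final for 3 h at 37C; viability counter-screen by CellTiter-Glo luminescence in same wells after 30 min.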

Compound | Potency | viability change, negative = cytotoxic
CCOC(=O)Nc1ccc(NCc2ccc(F)cc2)nc1N | inactive | –
ClCCCl | inactive | –
CSSc1ccoc1C | inactive | –
N#Cc1cc(NC(=O)C(=O)O)c(Cl)c(NC(=O)C(=O)O)c1 | inactive | –
O=C1OC2(c3ccccc31)c1cc(I)c(O)c(I)c1Oc1c2cc(I)c(O)c1I | inactive | –
CC(C)(C)c1ccc(OC(=O)c2ccccc2O)cc1 | inactive | –
O=C1NC2NC(=O)NC2N1 (stereo not drawn) | inactive | –
O=C1NC(=O)C(c2ccccc2)(c2ccccc2)N1 | inactive | –
Cc1c(Cl)cccc1[N+](=O)[O-] | inactive | –
COCCc1ccc(OCC(O)CNC(C)C)cc1 (stereo not drawn) | inactive | –
CCC(=O)Nc1cccc(N)c1 | inactive | –
Nc1ccc(/C=C/c2ccc(N)cc2S(=O)(=O)O)c(S(=O)(=O)O)c1 | – | 3.88% [at 0.349 µM] (inactive)
COC(=O)c1cccc(Cl)c1 | inactive | –
CCO[Si](C)(C)OCC | inactive | –
CCc1c(C)cc(N)c(CC)c1N | inactive | –
COc1cc(C(C)(C)C)c(O)c(C(C)(C)C)c1 | inactive | –
Nc1nc(-c2ccccc2)c(Br)c(=O)[nH]1 | inactive | –
O=[N+]([O-])c1ccc(/C=C/c2ccc([N+](=O)[O-])cc2S(=O)(=O)O)c(S(=O)(=O)O)c1 | inactive | –

Experiment: cAMP Responsive Elements (CRE) small molecule agonists, cell-based qHTS assay: qHTS cell viability counter screen (AID 2060914);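 also: viability read after 3 h of compound exposure; nearly all actives have a fitted effect of over 50% in size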
Conditions: CRE-bla HEK293T viability, CellTiter-Glo luminescence, 5 h; series mostly up to 92.4 µM
In short: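 HEK 293T CRE-bla; DMEM + 10% dialyzed FBS, 25 mM HEPES; 18 h pre-incubation; compound 3 h, 37 °C/5% CO2; CellTiter-Glo added after reporter read; luminescence after 30 min RT.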

Compound | Potency | activity change, negative = cytotoxicity
CCCCC(C)C(=O)O (stereo not drawn) | inactive | –
CCCCCCCCCCCCCCCCN | inactive | –
CCOC(=O)Nc1ccc(NCc2ccc(F)cc2)nc1N | inactive | –
Nc1nc(=S)c2[nH]cnc2[nH]1 | inactive | –
ClCCCl | inactive | –
C[C@]12C=CC(=O)C=C1CC[C@@H]1[C@@H]2[C@@H](O)C[C@@]2(C)[C@H]1CC[C@]2(O)C(=O)CO | inactive | –
CSSc1ccoc1C | inactive | –
CC(C)(C)NSc1nc2ccccc2s1 | inactive | –
N#Cc1cc(NC(=O)C(=O)O)c(Cl)c(NC(=O)C(=O)O)c1 | inactive | –
O=C1OC2(c3ccccc31)c1cc(I)c(O)c(I)c1Oc1c2cc(I)c(O)c1I | inactive | –
CC(C)(C)c1ccc(OC(=O)c2ccccc2O)cc1 | inactive | –
C[C@H](CCC(=O)O)[C@H]1CC[C@H]2[C@@H]3CC[C@@H]4C[C@H](O)CC[C@]4(C)[C@H]3C[C@H](O)[C@]12C | inactive | –
O=C1NC2NC(=O)NC2N1 (stereo not drawn) | inactive | –
O=C1NC(=O)C(c2ccccc2)(c2ccccc2)N1 | inactive | –
Cc1c(Cl)cccc1[N+](=O)[O-] | inactive | –
O=C(CCOCCOCCOCCOCCC(=O)Nc1c(I)cc(I)c(C(=O)O)c1I)Nc1c(I)cc(I)c(C(=O)O)c1I | inactive | –
CCCCCCCCN(C)CCCCCCCC | inactive | –
COCCc1ccc(OCC(O)CNC(C)C)cc1 (stereo not drawn) | inactive | –
CCC(=O)Nc1cccc(N)c1 | inactive | –
O=c1c(O)c(O)c1=O | inactive | –

Compound | Potency | activity change, negative = cytotoxicity
Nc1ccc(/C=C/c2ccc(N)cc2S(=O)(=O)O)c(S(=O)(=O)O)c1 | – | 6.77% [at 0.349 µM] (inactive)
CCOC(=O)C(C)Oc1ccc(Oc2nc3ccc(Cl)cc3o2)cc1 (stereo not drawn) | inactive | –
O=[N+]([O-])c1cc(C2CCCCC2)c(O)c([N+](=O)[O-])c1 | inactive | –
COc1ccc(OC(F)(F)F)cc1CN[C@H]1CCCN[C@H]1c1ccccc1 | inactive | –
COc1cc(S(=O)(=O)Nc2ccccc2)c(OC)cc1N | inactive | –
COC(=O)c1cccc(Cl)c1 | inactive | –
CCO[Si](C)(C)OCC | inactive | –
CC(C)CC(O)CC(C)C | inactive | –
CC(=O)CC(=O)Nc1ccc(S(=O)(=O)O)cc1 | inactive | –
CCc1c(C)cc(N)c(CC)c1N | inactive | –
CCN(CC)CCc1nc(-c2ccccc2)no1 | inactive | –
C/C=C/c1ccc(OC)c(OC)c1 | inactive | –
COc1cc(C(C)(C)C)c(O)c(C(C)(C)C)c1 | inactive | –
C=CC(=O)OCC(O)COc1ccccc1 (stereo not drawn) | inactive | –
O=C1CCCN1C1CCCCC1 | inactive | –
Nc1nc(-c2ccccc2)c(Br)c(=O)[nH]1 | inactive | –
O=[N+]([O-])c1ccc(/C=C/c2ccc([N+](=O)[O-])cc2S(=O)(=O)O)c(S(=O)(=O)O)c1 | inactive | –
N#CCC(=O)O | inactive | –
COCC(=O)O[C@]1(CCN(C)CCCc2nc3ccccc3[nH]2)CCc2cc(F)ccc2[C@@H]1C(C)C | inactive | –
CCC(CO)CO | inactive | –
